Some test systems named below: NCI-H23 lung; NCI-H226 lung; NCI-H322M lung; HOP-62 NSCLC; NCI-H460 lung; HOP-92 NSCLC; NCI-H522 lung; A549/ATCC NSCLC; 786-0 renal; COLO 205 colon; DU-145 prostate; K-562 leukemia; MDA-MB-231 breast; RXF 393 renal; SF-268 CNS; SF-295 CNS; SF-539 CNS; UACC-257 melanoma; M14 melanoma; MALME-3M melanoma.
Holding throughout (assay): NCI-60 one-dose screen, 48 h (100 = growth as untreated, 0 = no growth, -100 = all killed)
Details in all cases: 10 µM unless noted

This is part of a sample that, as a whole, favours compounds with a hit. Of some 83,000 tested, about 20% had one in any assay.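 Growth was measured after 48 h exposure to one concentration of compound in 96-well plates. Values under 10 count as active.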 Values without a mark were called inactive. Activity calls are given as the source filed them.

Turning to `Oc1ccccc1/C=N\NC(=S)Nc1ccc(F)cc1`, the growth with NCI-H23 lung is 30.4%; with NCI-H226 lung, 25.7%; in the experiment with NCI-H322M lung, 30.1%; with HOP-62 NSCLC, 36.5%; in the experiment on NCI-H460 lung, 4.08% (active); in the experiment on HOP-92 NSCLC, 46.4%. Also, the growth in the experiment on NCI-H522 lung was 21.4%; in the experiment on A549/ATCC NSCLC, 22.1%; in the experiment on 786-0 renal it was 16.6%; in the experiment with COLO 205 colon, 50.3%; with DU-145 prostate, 30.4%; with K-562 leukemia it was 14.9%. The growth in the experiment with MDA-MB-231 breast is 49%; with RXF 393 renal, 20.1%; with SF-268 CNS, 27.8%; in the experiment with SF-295 CNS, 11.6%; in the experiment with SF-539 CNS it was 23.9%; with UACC-257 melanoma, 15.4%. Moreover, in the experiment with M14 melanoma, the growth was -30.4% (active).

For `Cn1cc(-c2csc(-c3c[nH]c4ccccc34)n2)c2cccnc21`, the growth was 30.3% in the experiment on NCI-H23 lung; 60.3% in the experiment on NCI-H226 lung; 56.1% with NCI-H322M lung; 45.5% with HOP-62 NSCLC; 14.6% in the experiment with NCI-H460 lung; 49.5% with HOP-92 NSCLC. The growth with NCI-H522 lung is 5.06% (active); in the experiment on A549/ATCC NSCLC, 40.3%; in the experiment with 786-0 renal, 45.7%; in the experiment with COLO 205 colon it was 9.57% (active); in the experiment on DU-145 prostate it was 16.5%; in the experiment with K-562 leukemia it was 18.9%. Also, the growth in the experiment on MDA-MB-231 breast is 48.3%; in the experiment on RXF 393 renal, 12.6%; in the experiment with SF-268 CNS, 45.4%; with SF-295 CNS, 6.62% (active); with SF-539 CNS, -1.15% (active); in the experiment with UACC-257 melanoma, 64.6%. Further, in the experiment with M14 melanoma, the growth was 23.8%.

Regarding `O=[N+]([O-])c1ccc(/C=N\Nc2ccccc2)cc1`, the growth in the experiment with NCI-H23 lung is 93.9%; in the experiment with NCI-H226 lung it was 87.7%; with NCI-H322M lung it was 83%; with HOP-62 NSCLC, 95.2%; in the experiment with NCI-H460 lung it was 76.7%; with HOP-92 NSCLC, 100%. Besides, the growth in the experiment on NCI-H522 lung is 61%; in the experiment on A549/ATCC NSCLC, 57.7%; with 786-0 renal, 87.2%; with COLO 205 colon, 105%; in the experiment with DU-145 prostate, 97.1%; with K-562 leukemia, 25.2%. The growth in the experiment with MDA-MB-231 breast was 68.2%; in the experiment on RXF 393 renal, 107%; with SF-268 CNS it was 73.5%; with SF-295 CNS, 55.3%; in the experiment on SF-539 CNS, 107%; in the experiment on UACC-257 melanoma, 97.2%. Besides, the growth in the experiment with M14 melanoma was 31.6%.

`O=C(/C=C/c1cccc(O)c1)c1ccccc1O`: the growth with NCI-H23 lung is 86.8%; in the experiment on NCI-H226 lung, 98.2%; in the experiment with NCI-H322M lung, 98.4%; in the experiment with HOP-62 NSCLC, 94.4%; in the experiment on NCI-H460 lung it was 88.2%; in the experiment with HOP-92 NSCLC it was 68.6%. For the same molecule, the growth is -37.3% (active) in the experiment on NCI-H522 lung; 96.6% in the experiment with A549/ATCC NSCLC; 103% with 786-0 renal; 104% with COLO 205 colon; 83.2% in the experiment with DU-145 prostate; 80% with K-562 leukemia. Besides, the growth is 80.3% in the experiment with MDA-MB-231 breast; 89.9% in the experiment with RXF 393 renal; 94.2% with SF-268 CNS; 98.6% with SF-295 CNS; 102% in the experiment with SF-539 CNS; 86.8% in the experiment on UACC-257 melanoma. The growth in the experiment on M14 melanoma was 96.4%.

Consider `O=C(O)c1cccc2c1Cc1cc([N+](=O)[O-])ccc1-2`, for which the growth in the experiment with NCI-H23 lung is 103%; with NCI-H226 lung it was 100%; with NCI-H322M lung, 109%; in the experiment on HOP-62 NSCLC, 105%; in the experiment on NCI-H460 lung, 110%; with HOP-92 NSCLC, 82%. For the same molecule, the growth with NCI-H522 lung is 103%; in the experiment on A549/ATCC NSCLC, 107%; in the experiment with 786-0 renal, 108%; in the experiment on COLO 205 colon, 107%; in the experiment on DU-145 prostate, 109%; with K-562 leukemia it was 108%. Also, the growth with MDA-MB-231 breast is 102%; in the experiment on RXF 393 renal it was 118%; with SF-268 CNS it was 104%; in the experiment with SF-295 CNS it was 115%; in the experiment on SF-539 CNS, 93%; in the experiment with UACC-257 melanoma it was 109%. For the same molecule, the growth with M14 melanoma is 110%.

For the molecule `CC(=O)O[C@H]1CC[C@@]2(C)[C@@H](CC[C@@H]3[C@@H]2CC(=O)[C@@]2(C)[C@H]3C[C@@H](C3CCCC3=O)[C@@H]2C(C)=O)C1` (some centres not stated), the growth with NCI-H23 lung is 107%; in the experiment on NCI-H226 lung, 112%; with NCI-H322M lung, 106%; in the experiment with HOP-62 NSCLC it was 100%; with NCI-H460 lung, 111%; with HOP-92 NSCLC it was 93.1%. Also, the growth in the experiment with NCI-H522 lung is 82.5%; with A549/ATCC NSCLC it was 101%; with 786-0 renal it was 105%; in the experiment with COLO 205 colon, 116%; in the experiment on DU-145 prostate it was 117%; with K-562 leukemia, 105%. The growth with MDA-MB-231 breast was 98.8%; with RXF 393 renal, 132%; in the experiment on SF-268 CNS it was 112%; in the experiment with SF-295 CNS it was 112%; in the experiment on SF-539 CNS it was 105%; in the experiment on UACC-257 melanoma, 109%. The growth in the experiment with M14 melanoma was 97.8%.

As to `O=C(O)c1cccc2c1-c1ccc(Cl)cc1C2`, the growth with NCI-H23 lung is 106%; in the experiment on NCI-H226 lung, 100%; in the experiment with NCI-H322M lung, 97.1%; in the experiment with HOP-62 NSCLC, 106%; with NCI-H460 lung, 113%; in the experiment with HOP-92 NSCLC, 112%. Also, the growth with NCI-H522 lung is 88.2%; in the experiment on A549/ATCC NSCLC, 105%; in the experiment on 786-0 renal it was 110%; in the experiment on COLO 205 colon it was 114%; with DU-145 prostate it was 110%; with K-562 leukemia, 97.9%. The growth is 108% in the experiment with MDA-MB-231 breast; 124% in the experiment with RXF 393 renal; 107% in the experiment with SF-268 CNS; 116% in the experiment with SF-295 CNS; 104% in the experiment on SF-539 CNS; 107% in the experiment with UACC-257 melanoma. Besides, the growth in the experiment with M14 melanoma is 120%.

Take `COc1cc2nc(Cl)nc(Nc3cccc(C(=O)/C=C/c4ccc(F)cc4)c3)c2cc1OC`: the growth was 76% with NCI-H23 lung; 73.2% in the experiment on NCI-H226 lung; 86.5% with NCI-H322M lung; 85.9% with HOP-62 NSCLC; 75.3% in the experiment with HOP-92 NSCLC; 73.4% in the experiment on NCI-H522 lung. In addition, the growth in the experiment on A549/ATCC NSCLC was 70.2%; in the experiment on 786-0 renal it was 57.7%; with COLO 205 colon, 89.5%; in the experiment on DU-145 prostate, 85.7%; in the experiment with K-562 leukemia, 7.78% (active); in the experiment with MALME-3M melanoma it was 81.2%. In addition, the growth was 62.4% with MDA-MB-231 breast; 69.4% with RXF 393 renal; 89.6% in the experiment on SF-268 CNS; 74.1% in the experiment with SF-295 CNS; 25.8% with SF-539 CNS; 102% with UACC-257 melanoma. In the experiment with M14 melanoma, the growth was 62%.

These data come from PubChem BioAssay (NCI).
